# Screens (PubChem)
# Hits are enriched below; roughly 12% of the tested compounds scored in any of these assays.
# LASV entry inh – qHTS for Inhibitors of binding or entry into cells for Lassa Virus | Lassa virus pseudotype entry inhibition, cell reporter | Potency, µM (doses to about 37.9 µM), without a hit: top-dose activity change, negative = inhibition, actives largely listed as inhibitors | actives 1.2% (n = 300,000); calls by dose curve; tested in HEK293 cells; note: potency is the fitted concentration of half-maximal effect; % is set by controls: 0 for no effect and ±100 for the full control effect; nearly all actives have a fitted effect of over 50% in size
# Shiga inhibitor – A qHTS for Small Molecule Inhibitors of Shiga Toxin; Vero cells, Shiga toxin protein synthesis inhibition reporter; actives 9.2% (n = 290,000); inhibition, % at 38.7 µM; in the data active = inhibition mostly above about 28%, no sharp cut-off; inactive = mostly below about 43%; note: 0% is about no effect
# Cycloheximide cs – Cycloheximide Counterscreen for Small Molecule Inhibitors of Shiga Toxin; cell reporter, cycloheximide protein synthesis inhibition counterscreen; AID 2314, 2010; actives 12% (n = 300,000); max response, %; in the data active = max response mostly above about 13%, no sharp cut-off; inactive = mostly below about 14%; note: read at 38.3 µM for the half of the compounds with a filed dose; 0% is about no effect
# MARV entry inh – qHTS for inhibitors of binding or entry into cells for Marburg Virus; Marburg virus pseudotyped entry inhibition, cell reporter; AID 540276, 2011; Potency, µM (series often up to 37.8 µM), without a hit: at the top dose activity change, negative = inhibition, usual class: inhibitors; actives 1.8% (n = 300,000); calls by dose curve; tested in HEK293 cells; note: potency is the fitted concentration of half-maximal effect; % is set by controls: 0 for no effect and ±100 for the full control effect
# Active calls of the source: *; ? = inconclusive; . = no result shown; [ ] = remark or other dose.
SMILES,LASV entry inh,Shiga inhibitor,Cycloheximide cs,MARV entry inh
CCN(CCn1cccn1)C(=O)CCc1nnc(CCCc2ccccc2)o1,-18%[46.1 µM],99*,36*,?
Cc1ccc(C(=O)N2CCCC(Nc3ccc(F)c(F)c3)C2)cn1 (stereo not drawn),.,-7,1,.
CCc1n[nH]c2c1/C(=N\O)CC(c1ccccc1)C2 (stereo not drawn),-9%,20,12,-19%
O=C(c1cn(Cc2ccccc2)c2ccccc12)C1CC1,?,12,12*,-24%
Nc1cc(Cl)ccc1Oc1ccc2ccccc2c1,4%,41*,34*,0%
CN1CCC(=NOc2ccc([N+](=O)[O-])cc2)CC1,-8%,95*,34*,-2%[46.1 µM]
COC(=O)c1ccc(COc2ccc(C=O)cc2)o1,.,12,8,.
Cc1ccc(C(=O)c2cc(Br)ccc2N)cc1,.,45*,22*,.
CCc1nnc(NC(=O)c2nc(S(=O)(=O)Cc3ccccc3)ncc2Cl)s1,?,114*,75*,?
CCOc1nc(-c2ccccc2)ccc1-c1noc(-c2ccco2)n1,-9%,-1,-1,?
CC(=O)c1cccc(NC(=S)NC(=O)c2ccc(Cl)cc2)c1,-3%,65*,63*,?
Cc1ccc(NCCC(=O)c2cccc([N+](=O)[O-])c2)cc1,3%,19*,29*,3%
COc1ccc(N2CC(C(=O)N3CCN(C(=O)c4ccco4)CC3)CC2=O)cc1 (stereo not drawn),3%,-6,-6,-26%[46.1 µM]
CC(=O)Nc1ccc(NC(=O)c2cc(=O)c3ccccc3o2)cc1,-3%[46.1 µM],-8,-4,5%[46.1 µM]
CCOC(=O)c1cc(S(=O)(=O)N(C)Cc2ccccc2)cn1C,13µM*,-1,1,?
CC(=O)Nc1ccc2sc(C)nc2c1,.,-3,-3,.
Cc1ccc(-c2nc(-c3ccncc3)no2)cc1Cl,-24%,61*,28*,22%
COc1ccc(C(=O)/C=C/c2cn(CN3CCN(C)CC3)c3ccccc23)cc1,-28%,49*,43*,?
Cc1cc(C)n(-c2nc(NCC(C)O)c3c4c(sc3n2)CCCC4)n1 (stereo not drawn),?,32,16*,?
Cc1oc(-c2ccc(C(=O)NCc3ccccc3Cl)cc2)nc1CN1CCc2ccccc21,-26%[46.1 µM],.,.,.
CCc1ccc(N2CC(C(=O)OCC(=O)c3c(N)n(CC(C)C)c(=O)n(C)c3=O)CC2=O)cc1 (stereo not drawn),-10%,.,.,-19%
Cc1ccc2c(=O)c(C(=O)c3ccccc3)cn(CC(=O)Nc3ccc4c(c3)OCCO4)c2n1,-8%[46.1 µM],.,.,.
Cc1cccc(N2CCN(C(c3ccccc3)c3nnnn3C(C)(C)C)CC2)c1C (stereo not drawn),3.3µM*,2,-3,?
O=C(Nc1ccc2oc(-c3cccnc3)nc2c1)c1cccc(Br)c1,27%[46.1 µM],.,.,-13%[46.1 µM]
CCN(CC)S(=O)(=O)c1nnc(NC(=O)COc2ccc(C)cc2)s1,0%[46.1 µM],.,.,.
SMILES,LASV entry inh,Shiga inhibitor,Cycloheximide cs,MARV entry inh
COc1ccc(C2CC(c3ccc(OC)c(OC)c3)=NN2C(=O)c2ccccc2)cc1 (stereo not drawn),.,-2,8,.
CCOc1cc(C(=O)Nc2ccc3nc(N4CCN(C)CC4)cc(C)c3c2)cc(OCC)c1OCC,-20%[46.1 µM],.,.,5.6µM*
CN(CCc1cnn(C)c1)Cc1cn[nH]c1-c1ccc(-c2ccccc2)cc1,10%,43*,17*,?
COc1cc(CN(C2CCCCC2C)S(=O)(=O)c2ccc(S(=O)(=O)NC3CC3)cc2)cc(OC)c1OC (stereo not drawn),?,-12,-1,10µM*
Cn1nnnc1SCc1csc(C2C(C#N)=C(N)OC3=C2C(=O)CCC3)c1 (stereo not drawn),-7%[46.1 µM],-9,-8,9%[46.1 µM]
CC1=C/C(=C\c2ccc(Br)o2)C(=O)O1,-1%,-6,0,-6%
CN(C)S(=O)(=O)N1CCc2ccc(NC(=O)c3ccccc3Cl)cc2C1,-4%[46.1 µM],14,11*,21%[46.1 µM]
COc1ccc(-c2nc3ccncc3[nH]2)cc1OC,?,-4,9,18%[46.1 µM]
Cc1ccc(OCCC(=O)OCC(=O)NC(=O)NC2CCCCC2)cc1,-10%,.,.,-9%
COC(=O)c1ccc(/C=C(\C#N)c2ccccn2)cc1,.,133*,39*,.
Cc1nn(-c2ccccc2)c(C)c1NC(=O)COC(=O)/C=C/c1ccccc1,-18%,.,.,-2%
COc1ccccc1C(=O)Nc1ccccc1SC(=O)c1ccccc1OC,.,72*,26*,.
CCOc1ccc(N2CC(C(=O)N3CCN(c4ccccn4)CC3)CC2=O)cc1 (stereo not drawn),26%,.,.,-3%
CN1CCc2nc(SCC(=O)Nc3ccc(Cl)cc3)c(C#N)cc2C1,19%,.,.,?
C=CCn1c(SCC(=O)OCC)nc(C(F)(F)F)cc1=O,-24%,-7,-3,20%[46.1 µM]
COC(=O)[C@@H]1[C@@H](c2cccc(C(F)(F)F)c2)NC(=O)N(Cc2ccccc2)[C@@H]1C,.,.,.,-19%[14.2 µM]
Cc1cs/c(=N/C(=S)Nc2ccccc2)n1C,?,143*,101*,?
